# Results reported in PubChem BioAssay AID1159580 (chemical genetic matrix, 2015).
# Where “and” joins values, the source holds several entries; their conditions need not be identical. Equal values may be shown once. About 2,000 (36%) of roughly 5,500 compounds were called active. Another 18% or so got no clear call; they are omitted. This is one part of the list. Unmarked numbers belong to inactive results. Rule as the data show it: active = normalized growth mostly below about 0.91 (no sharp cut-off); inconclusive = no clear call, values can overlap the other calls; inactive = mostly above about 0.92.
# Test: chemical genetic growth profiling, strain panel (AID 1159580);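 also: tested at 20 µM; growth read once vehicle control cultures reached saturation at 30 °C; 1 = growth at the plate median or of vehicle wells; lower values mean less growth of the strain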
# Details: S. cerevisiae deletion strains, growth OD
smiles,measurement,setting,value
CC1CC[C@@]2(OC1)O[C@H]1CC3C4CC[C@@H]5C[C@@H](O)CC[C@]5(C)C4CC[C@]3(C)[C@H]1[C@@H]2C (stereo partly specified),normalized growth,"locus YAL013W, strain DEP1, active compounds read low",1.03
same,normalized growth,"locus YAL021C, strain ccr4, active compounds read low",1.05
same,normalized growth,"locus YAL026C, strain drs2, active compounds read low",1.02
same,normalized growth,"locus YAL030W, strain snc1, active compounds read low",1.03
same,normalized growth,"locus YBL061C, strain skt5, active compounds read low",1.02
same,normalized growth,"locus YBR009C, strain hhf1, active compounds read low",1.01
same,normalized growth,"locus YBR021W, strain FUR4, active compounds read low",1.02
same,normalized growth,"locus YBR023C, strain chs3, active compounds read low",1.05
same,normalized growth,"locus YBR171W, strain sec66, active compounds read low",1.04
same,normalized growth,"locus YBR229C, strain ROT2, active compounds read low",1.01
same,normalized growth,"locus YBR231C, strain swc5, active compounds read low",1.02
same,normalized growth,"locus YBR279W, strain paf1, active compounds read low",1.02
same,normalized growth,"locus YCL011C, strain gbp2, active compounds read low",1.06
same,normalized growth,"locus YCL016C, strain dcc1, active compounds read low",1.02
same,normalized growth,"locus YCL029C, strain bik1, active compounds read low",1.01
same,normalized growth,"locus YCL061C, strain MRC1, active compounds read low",1.02
same,normalized growth,"locus YCL069W, strain vba3, active compounds read low",1.05
same,normalized growth,"locus YCR088W, strain abp1, active compounds read low",1.03
same,normalized growth,"locus YDL005C, strain med2, active compounds read low",1.03
same,normalized growth,"locus YDL035C, strain GPR1, active compounds read low",1.07
same,normalized growth,"locus YDL040C, strain nat1, active compounds read low",1.02
same,normalized growth,"locus YDL074C, strain BRE1, active compounds read low",1.11
same,normalized growth,"locus YDL101C, strain DUN1, active compounds read low",1.02
same,normalized growth,"locus YDL134C, strain PPH21, active compounds read low",1.03
same,normalized growth,"locus YDL185W, strain tfp1, active compounds read low",1
same,normalized growth,"locus YDL192W, strain arf1, active compounds read low",1.01
same,normalized growth,"locus YDR001C, strain nth1, active compounds read low",1.05
same,normalized growth,"locus YDR069C, strain doa4, active compounds read low",1.06
same,normalized growth,"locus YDR101C, strain arx1, active compounds read low",1.01
same,normalized growth,"locus YDR137W, strain rgp1, active compounds read low",0.984
same,normalized growth,"locus YDR150W, strain NUM1, active compounds read low",1.03
same,normalized growth,"locus YDR159W, strain sac3, active compounds read low",1.01
same,normalized growth,"locus YDR162C, strain NBP2, active compounds read low",1.04
same,normalized growth,"locus YDR195W, strain ref2",1.17 [resistant] (active)
same,normalized growth,"locus YDR297W, strain sur2, active compounds read low",1.02
same,normalized growth,"locus YDR318W, strain mcm21, active compounds read low",1.01
same,normalized growth,"locus YDR334W, strain swr1, active compounds read low",1.05
same,normalized growth,"locus YDR335W, strain msn5, active compounds read low",1.06
same,normalized growth,"locus YDR388W, active compounds read low",1.02
same,normalized growth,"locus YDR392W, strain spt3, active compounds read low",1.03
same,normalized growth,"locus YDR502C, strain sam2, active compounds read low",0.997
same,normalized growth,"locus YEL003W, strain gim4, active compounds read low",1.08
same,normalized growth,"locus YEL037C, strain rad23, active compounds read low",1.2 [resistant] (active)
same,normalized growth,"locus YEL061C, strain CIN8 (second series), active compounds read low",1.08
same,normalized growth,"locus YER015W, strain faa2, active compounds read low",1.03
same,normalized growth,"locus YER016W, strain bim1, active compounds read low",1.02
same,normalized growth,"locus YER110C, active compounds read low",0.997
same,normalized growth,"locus YER111C, strain swi4, active compounds read low",1.28 [resistant] (active)
same,normalized growth,"locus YER155C, strain BEM2 (second series), active compounds read low",1.09
same,normalized growth,"locus YER155C, strain BEM2, active compounds read low",1
same,normalized growth,"locus YER167W, strain BCK2, active compounds read low",1.02
same,normalized growth,"locus YFR010W, strain ubp6, active compounds read low",1.06
same,normalized growth,"locus YGL078C, strain dbp3, active compounds read low",1.02
same,normalized growth,"locus YGL086W, strain mad1, active compounds read low",1
same,normalized growth,"locus YGL167C, strain pmr1, active compounds read low",1.02
same,normalized growth,"locus YGL173C, strain kem1, active compounds read low",1.02
same,normalized growth,"locus YGL227W, strain vid30, active compounds read low",1.03
same,normalized growth,"locus YGL240W, strain doc1, active compounds read low",1.02
same,normalized growth,"locus YGL248W, strain PDE1, active compounds read low",1.06
same,normalized growth,"locus YGL253W, strain hxk2, active compounds read low",1.07
same,normalized growth,"locus YGR135W, strain pre9, active compounds read low",1.01
same,normalized growth,"locus YGR252W, strain gcn5, active compounds read low",1.05
same,normalized growth,"locus YHR013C, strain ard1, active compounds read low",1.04
same,normalized growth,"locus YHR027C, strain rpn1, active compounds read low",1.03
same,normalized growth,"locus YHR030C, strain SLT2, active compounds read low",0.965
same,normalized growth,"locus YHR079C, strain IRE1 (second series), active compounds read low",0.993
same,normalized growth,"locus YHR079C, strain IRE1, active compounds read low",0.97
same,normalized growth,"locus YHR094C, strain hxt1, active compounds read low",1.01
same,normalized growth,"locus YHR129C, strain ARP1, active compounds read low",1.05
same,normalized growth,"locus YHR142W, strain chs7, active compounds read low",1.18 [resistant] (active)
same,normalized growth,"locus YIL066C, strain RNR3, active compounds read low",1.03
same,normalized growth,"locus YIL073C, strain SPO22, active compounds read low",1.12
same,normalized growth,"locus YIL125W, strain kgd1, active compounds read low",0.999
same,normalized growth,"locus YIR030C, strain dcg1, active compounds read low",1
same,normalized growth,"locus YJL092W, strain hpr5, active compounds read low",1.02
same,normalized growth,"locus YJL095W, strain BCK1 (second series), active compounds read low",1.01
same,normalized growth,"locus YJL095W, strain BCK1, active compounds read low",1.06 and 0.993
same,normalized growth,"locus YJL115W, strain asf1, active compounds read low",1.03
same,normalized growth,"locus YJL134W, strain LCB3, active compounds read low",1.02
same,normalized growth,"locus YJL154C, strain vps35, active compounds read low",1.11 [resistant] (active)
same,normalized growth,"locus YJL164C, strain tpk1, active compounds read low",1.02
same,normalized growth,"locus YJL166W, strain qcr8, active compounds read low",1.02
same,normalized growth,"locus YJL168C, strain set2, active compounds read low",0.988
same,normalized growth,"locus YJL187C, strain SWE1 (second series), active compounds read low",1.04
same,normalized growth,"locus YJL187C, strain SWE1, active compounds read low",1.01
same,normalized growth,"locus YJR043C, strain POL32, active compounds read low",1.05
